49 molecules from PubChem BioAssay AID1851 (National Center for Advancing Translational Sciences (NCATS), 2009) can be followed below.

Molecules are shown by their SMILES. Among all 16,000 compounds or so, about 2,600 (16%) were called active. Inconclusive results (about 20%) are left out. Calls follow the shape of the dose curve; as a rule, active = well fitted curve in the direction sought with a large enough effect; inconclusive = small, poorly fitted or top-dose-only effect, or effect the other way; inactive = no such curve, though single readings can be large or run the other way. The list is a sample of the results.
% is scaled to controls: 0 for no effect and ±100 for the full control effect.

Cytochrome P450 2D6 (Homo sapiens), sequence (P10635 whole entry, looked up): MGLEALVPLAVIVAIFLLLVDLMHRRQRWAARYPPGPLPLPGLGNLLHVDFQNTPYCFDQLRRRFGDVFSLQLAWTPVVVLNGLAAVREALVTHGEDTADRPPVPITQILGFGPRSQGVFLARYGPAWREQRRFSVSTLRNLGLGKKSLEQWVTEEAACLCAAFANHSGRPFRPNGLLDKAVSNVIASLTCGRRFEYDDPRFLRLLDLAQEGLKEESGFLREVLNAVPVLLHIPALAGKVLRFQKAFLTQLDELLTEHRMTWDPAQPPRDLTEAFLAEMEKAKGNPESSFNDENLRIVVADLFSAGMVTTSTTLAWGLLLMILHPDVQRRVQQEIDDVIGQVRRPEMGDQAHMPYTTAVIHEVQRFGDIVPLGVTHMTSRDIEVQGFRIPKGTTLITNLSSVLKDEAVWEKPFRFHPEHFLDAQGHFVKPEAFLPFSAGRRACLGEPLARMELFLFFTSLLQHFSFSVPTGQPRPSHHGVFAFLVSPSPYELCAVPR

This assay concerns the target Cytochrome P450 2D6 (Homo sapiens) (UniProt P10635). Briefly: Cytochrome panel assay with activity outcomes. To be noted: recombinant CYP, pro-luciferin dealkylation, luminescence, p450-cyp2d6; series mostly up to 57.1 µM; activity, negative = inhibition: at the top concentration.
Consider `O=c1c(-c2ccccc2)nc2cncnc2n1C1CC1`, for which the “activity, negative = inhibition” value was -0.578% (inactive). In the case of `COc1ccc(C2C(C(=O)N3CCOCC3)c3ccccc3C(=O)N2c2ccc(OC)cc2)cc1` (centres undefined), the “activity, negative = inhibition” value is -7.47% (inactive). Same read-out and setting: the result for `C/C=C\C1=C(CO)C(=O)C2O[C@]2(CC=C(C)C)C1=O` (some centres undefined) reads 0.497% [at 11.4 µM] (inactive). Same read-out and setting: next, `c1ccc(-n2ncc3c(NCCCN4CCOCC4)ncnc32)cc1`: -10.2% (inactive). Take `CCCCNC(=O)CN1C(=O)NC2(CCCc3ccccc32)C1=O` (centres undefined): the “activity, negative = inhibition” value is -12.9% (inactive). For `O=C(Cc1ccccc1)NC(NCCc1ccccc1)C(Cl)(Cl)Cl` (centres undefined), the AC50 is 14.1 µM (active). Consider `COC(=O)c1cc(OC)c(OC)cc1NC(=S)N1CCCCC1`, for which the “activity, negative = inhibition” value was 19.7% (inactive). Consider `CNc1ccnc(-c2ccccc2OC)n1`, for which the AC50 was 5.01 µM (active).

`O=C(CN1CCN(S(=O)(=O)c2ccc(Cl)cc2)CC1)Nc1ccc2c(c1)OCO2`: the AC50 was 2.51 µM (active). Consider `Nc1ncnc2c1nc(Sc1ccc(Cl)cc1)n2[C@@H]1O[C@H]2COP(=O)(O)O[C@@H]2[C@H]1O`, for which the “activity, negative = inhibition” value is -5.59% (inactive).

Regarding `COc1cccc(Nc2ncc3nc(-c4ccccc4)c(=O)n(Cc4cccs4)c3n2)c1`, the “activity, negative = inhibition” value was 11.2% (inactive).

Regarding `N#C/C(=C\Nc1ccccn1)C(=O)c1ccco1`, the activity, negative = inhibition was -1.48% [at 11.4 µM] (inactive).

With `O=C(NC1CCCCC1)c1ccc(COCC(F)(F)F)o1`, the “activity, negative = inhibition” value was -12.2% (inactive).

Take `CC(C)OP(=O)(OC(C)C)C(NC(=O)c1ccc(Br)cc1)c1ccccc1` (centres undefined): the “activity, negative = inhibition” value is 3.63% (inactive). For the molecule `CCSc1ncc(/C=N/Nc2ccc(F)cc2)n1C`, the concentration at half-maximal activity (AC50) is 0.631 µM (active). Regarding `N[C@@H](CSC(=O)c1ccccc1)C(=O)O`, the activity, negative = inhibition is 9.96% [at 11.4 µM] (inactive). On the same count and under the same terms, next, `Cc1cc(N2CCOCC2)nc2ccc(Cc3ccc4nc(N5CCOCC5)cc(C)c4c3)cc12`: -2.88% [at 11.4 µM] (inactive); `CN1CCN(c2ncc3nc(-c4cccs4)c(=O)n(CCc4ccccc4)c3n2)CC1`: -7.46% (inactive); `O=c1cc(CF)[nH]c(=S)[nH]1`: 11.9% [at 11.4 µM] (inactive). For `CCC(C)(C(=O)NC1CCCC1)N(Cc1ccco1)C(=O)c1ccccn1` (centres undefined), the “activity, negative = inhibition” value was 17.4% (inactive). On to `CCC/C=C(\CCC)C(NS(=O)(=O)c1ccc(C(F)(F)F)cc1)c1ccc(-c2ccccc2)cc1` (centres undefined), for which the “activity, negative = inhibition” value was 1.52% (inactive). On to `Cc1nn(C(C)C(=O)N2CCc3ccccc32)c(C)c1[N+](=O)[O-]` (centres undefined), for which the “activity, negative = inhibition” value was -3.76% (inactive). Turning to `COC(=O)c1ccc(/C=N\NC(=O)c2ccc(C)cc2Cl)cc1`, the “activity, negative = inhibition” value was 7.06% (inactive). `C/C(=N\NC(=S)Nc1cccc(C)c1)c1ccccc1`: the “activity, negative = inhibition” value is -25.1% (inactive). For the molecule `COC(=O)[C@H](CCSC)NC(=O)C/C=C\[C@@H](C)[C@@H](CO)OC`, the “activity, negative = inhibition” value was 8.79% [at 11.4 µM] (inactive).

`COC(=O)c1cc(NC(=O)CC2NC3CCCCC3NC2=O)cc(C(=O)OC)c1` (centres undefined): the “activity, negative = inhibition” value was 10.9% (inactive).

For `O=C(CSc1ccc(Cl)cc1)Nc1ccc(N2CCN(C(=O)c3ccc(Cl)cc3)CC2)cc1`, the “activity, negative = inhibition” value is -21.1% (inactive). Turning to `O=C(/C=C/c1cc2c(cc1Br)OCO2)NCc1ccc(Cl)cc1`, the “activity, negative = inhibition” value was -23.8% (inactive). Consider `O=C(CN1C(=O)c2cccc3cccc(c23)C1=O)N1CCCCCC1`, for which the “activity, negative = inhibition” value was -21.8% (inactive).

Turning to `Nc1cccc2cc(S(=O)(=O)Nc3ccc(C(=O)O)cc3)ccc12`, the activity, negative = inhibition is 4.25% [at 11.4 µM] (inactive). For the molecule `C[N+](C)(N)Cc1csc(-c2ccc(Cl)cc2)n1`, the activity, negative = inhibition is -18.9% [at 11.4 µM] (inactive). Same read-out and setting: next, `O=C(NCc1cccnc1)[C@@H]1[C@@H](C(=O)O)[C@H]2CC[C@@H]1O2`: 8.3% [at 11.4 µM] (inactive).

Turning to `CSc1nc2c(c(=O)[nH]1)C(c1ccncc1)C(C(=O)OC(C)C)=C(C)N2` (centres undefined), the “activity, negative = inhibition” value is -16.1% (inactive).

As to `CCc1ccccc1NC(=O)c1ccc(-n2c(C)ccc2C)cc1`, the “activity, negative = inhibition” value is -24.8% (inactive). The same measure, in the same setting: the result for `COc1ccc(-c2nc3cnc(Nc4ccccc4)nc3n(Cc3cccs3)c2=O)cc1` reads 0.596% (inactive). On to `Cc1cccc(C)c1NC(=O)CS(=O)CC(=O)Nc1ccc(F)cc1F` (centres undefined), for which the “activity, negative = inhibition” value was -20.9% (inactive). For the molecule `CCOC(=O)c1c(NC(=O)C2C3CCC(O3)C2C(=O)O)sc(C)c1-c1ccc(C)cc1` (centres undefined), the “activity, negative = inhibition” value is -1.43% (inactive). On to `O=C(NCc1ccccc1)C12CN(Cc3ccccc3)CC1C(c1cccc([N+](=O)[O-])c1)=NO2` (centres undefined), for which the concentration at half-maximal activity (AC50) is 5.01 µM (active).

Consider `C#CCCCO/N=C1/C[C@@H](O)[C@@H](O)[C@@H]2[C@@H]3C(=O)N(CC)C(=O)[C@H]3CC[C@@H]12`, for which the activity, negative = inhibition was -16.9% [at 11.4 µM] (inactive).

In the case of `O=C(Nc1cccc(C(F)(F)F)c1)N(Cc1ccc(Cl)cc1)CC(O)C(F)(F)F` (centres undefined), the AC50 was 15.8 µM (active). On to `CC1CCCC(n2c(=S)[nH]c3ccccc3c2=O)C1C` (centres undefined), for which the “activity, negative = inhibition” value is -26.2% (inactive). `COn1c(SCc2cccc(Cl)c2)nc2ccccc2c1=O`: the concentration at half-maximal activity (AC50) was 0.891 µM (active). Turning to `COc1ccc(CO/N=C/c2c(C)[nH]c(=O)[nH]c2=O)cc1`, the “activity, negative = inhibition” value is -6.51% (inactive).

As to `COc1ccc2[nH]cc(CCNc3nc(-c4ccccc4OC)nc4ccccc34)c2c1`, the concentration at half-maximal activity (AC50) is 12.6 µM (active). With `O=C(O)c1ccc(C(=O)c2ccccc2)c(C(=O)O)c1`, the activity, negative = inhibition is 14.9% [at 11.4 µM] (inactive). Consider `COc1ccc(C(=O)N/C(=C/c2cccs2)C(=O)NCCCn2ccnc2)cc1OC`, for which the “activity, negative = inhibition” value was -6.39% (inactive). On to `COc1ccccc1CCn1c(=O)c(-c2cc(F)cc(F)c2)nc2cncnc21`, for which the “activity, negative = inhibition” value is -11.2% (inactive). The same measure, in the same setting: the result for `CC1Cc2ccccc2N1C(=O)c1cc2c(=O)n3ccccc3nc2n1C` (centres undefined) reads -9.59% (inactive).

Consider `COc1ccc(C2/C(=C(/O)c3ccc(Cl)cc3)C(=O)C(=O)N2CCN2CCOCC2)c(OC)c1` (centres undefined), for which the “activity, negative = inhibition” value is -38.4% (inactive).
